# From PubChem BioAssay
# “And” between values parts separate entries of the source, which are not always exact repeats. Identical values can stand only once. For some assays here: Potency and affinity values are given separately. The source made the active and inactive calls. Unless noted, the rule behind the calls is not given here.
# Columns and labels:
# [1] = polyglutamine-triggered caspase-3 activation inhibitors, cell-based (AID 1583); conditions: polyglutamine-induced caspase-3 activation, cell assay; stronger effect = higher value;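 tested at 10 µM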
# [2] = suppressors of polyQ aggregation in yeast, 75Q-TubU reporter (AID 1593); conditions: Yeast 75Q polyglutamine aggregation reporter
# [3] = rescue of polyQ-huntingtin neuronal dysfunction in worms, whole organism, C. elegans mechanosensory neurons, N-terminal huntingtin (AID 1599); conditions: touch response, stronger effect = higher value
# [4] = inhibitors of mitochondrial cytochrome c release, biochemical, purified mitochondria (AID 1603); conditions: stronger effect = lower value;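 note: mouse liver mitochondria challenged with calcium chloride; signal normalized to the plate average as 100%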
# [5] = inhibitors of polyQ protein aggregation (AID 1604); conditions: polyglutamine-induced protein aggregation inhibition assay; stronger effect = higher value; tested at 2.5 µM
# [6] = enhancers of glutamate uptake in motor neurons, MN-1 cell line (AID 1612); conditions: MN-1 motor neuron cells, stronger effect = higher value;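 note: tested at 1 µM final; 0% = mean of DMSO vehicle wells on each plate; positive means more glutamate uptake than control and negative means less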
# [7] = suppressors of polyglutamine aggregation in yeast, 75Q-TubH (AID 1616); conditions: S. cerevisiae 75Q-TubH polyglutamine aggregation suppression; stronger effect = higher value
# [8] = circadian clock period modulators, cell-based, LOPAC library, luminescence reporter (AID 2774); conditions: circadian reporter cells, at 7 µM, actives lie on both sides;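 note: values are relative to mean of DMSO wells on each plate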
# [9] = system: Hepatitis C virus NS3 helicase; test: HCV NS3 helicase inhibitors, primary screen, biochemical, fluorescence polarization, LOPAC1280 library (AID 687035; in the data active = inhibition above about 37%); conditions: Purified HCV NS3 helicase, Cy5-dT15 ssDNA binding fluorescence polarization; stronger effect = higher value; concentration not given here
# [10] = Cy5 fluorescence quenching or enhancement artefacts, artefact control for HCV NS3 helicase inhibitor project, biochemical, LOPAC1280 (AID 687037); conditions: Cy5-DNA-NS3h complex fluorescence interference counterscreen
# [11] = Cy5 fluorescence interference with SSB-bound oligo, artefact control for HCV NS3 helicase inhibitor project, biochemical, NIH Clinical Collection, E. coli SSB (AID 743268)
# [12] = system: Hepatitis C virus NS3 helicase; test: HCV NS3 helicase inhibitors, primary screen, biochemical, fluorescence polarization, NIH Clinical Collection (AID 743270); conditions: NS3 helicase binding to Cy5-dT15 DNA, stronger effect = higher value, concentration not given here
# [13] = biological target: Single-stranded DNA-binding protein (Escherichia coli (strain K12)) (UniProt P0AGE0); test: E. coli SSB displacement from DNA, counter-screen for HCV NS3 helicase inhibitor project, biochemical, fluorescence polarization, NIH Clinical Collection (AID 743271; in the data active = inhibition above about 28%); conditions: stronger effect = higher value, concentration not given here
# [14] = fluorescence interference in NS3h assay format, artefact control for HCV NS3 helicase inhibitor project, biochemical, NIH Clinical Collection (AID 743272); conditions: fluorescence interference counterscreen, stronger effect = lower value;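 note: HCV NS3 helicase with a Cy5 labelled single stranded DNA probe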
# [15] = phospholipid biosynthesis inhibitors in animal cells, primary screen, cell-based, LOPAC library, screen 4 (AID 1347384); conditions: phospholipid biosynthesis inhibition screen, at 10 µM
smiles,measurement,setting,value
CN/C(=C\[N+](=O)[O-])NCCSCc1ccc(CN(C)C)o1,inhibition,[1],6.1%
same,score,[2],1.61
same,rescue above control,[3],-10.5
same,cytochrome c release ratio,[4],0.8
same,inhibition of aggregation,[5],71.9%
same,glutamate uptake change,[6],-10.5%
same,aggregation suppression score,[7],1.66
same,period change,[8],0.16 h (inactive)
same,inhibition,[9],-3% (inactive)
same,fluorescence ratio (interference),[10],0.9 (inactive)
same,fluorescence ratio,[11],0.103 (active)
same,inhibition,[12],0.45% (inactive)
same,inhibition,[13],6.39% (inactive)
same,fluorescence ratio,[14],0.89 (inactive)
same,outcome,[15],inactive
CC(C)OC(=O)C(C)(C)Oc1ccc(C(=O)c2ccc(Cl)cc2)cc1,inhibition,[1],-9.13%
same,score,[2],-2.53
same,rescue above control,[3],27.1
same,cytochrome c release ratio,[4],1.27
same,inhibition of aggregation,[5],59%
same,glutamate uptake change,[6],-24.1%
same,aggregation suppression score,[7],0.0671
same,period change,[8],0.08 h (inactive)
same,fluorescence ratio (interference),[10],1.1 (inactive)
same,outcome,[15],inactive
COC(=O)C1=C(C)NC(C)=C(C(=O)OC)C1c1ccccc1[N+](=O)[O-],inhibition,[1],28.5%
same,score,[2],0.82
same,rescue above control,[3],8.1
same,cytochrome c release ratio,[4],0.98
same,inhibition of aggregation,[5],15.2%
same,glutamate uptake change,[6],-6.86%
same,aggregation suppression score,[7],0.369
same,period change,[8],-0.175 h (inactive)
same,inhibition,[9],-1% (inactive)
same,fluorescence ratio (interference),[10],1 (inactive)
same,fluorescence ratio,[11],0.94 (inactive)
same,inhibition,[12],-1.19% (inactive)
same,inhibition,[13],1.44% (inactive)
same,fluorescence ratio,[14],0.9 (inactive)
same,outcome,[15],inactive
O=C(O)CCc1nc(-c2ccccc2)c(-c2ccccc2)o1,period change,[8],0.145 h (inactive)
same,inhibition,[9],-4% (inactive)
same,fluorescence ratio (interference),[10],1 (inactive)
same,fluorescence ratio,[11],1.04 (inactive)
same,inhibition,[12],1.19% (inactive)
same,inhibition,[13],2.21% (inactive)
same,fluorescence ratio,[14],0.94 (inactive)
same,outcome,[15],inactive
O=C1CN(/N=C/c2ccc([N+](=O)[O-])o2)C(=O)N1,inhibition,[1],27%
same,score,[2],0.72
same,rescue above control,[3],4.47
same,cytochrome c release ratio,[4],0.76
same,inhibition of aggregation,[5],41.5%
same,glutamate uptake change,[6],23.4%
same,aggregation suppression score,[7],0.814
COC(=O)C1=C(C)NC(C)=C(C(=O)OCCN(C)Cc2ccccc2)C1c1cccc([N+](=O)[O-])c1 (configuration not stated),inhibition,[1],5.3%
same,score,[2],1.16
same,rescue above control,[3],19.4
same,cytochrome c release ratio,[4],1.07
same,inhibition of aggregation,[5],11.1%
same,glutamate uptake change,[6],-14.8%
same,aggregation suppression score,[7],0.61
same,period change,[8],-0.09 h (inactive)
same,inhibition,[9],3% (inactive)
same,fluorescence ratio (interference),[10],1 (inactive)
same,fluorescence ratio,[11],1.15 (inactive)
same,inhibition,[12],-1.36% (inactive)
same,inhibition,[13],7.91% (inactive)
same,fluorescence ratio,[14],0.91 (inactive)
same,outcome,[15],inactive
CC(C)(C)NCC(O)c1ccc(O)c(CO)c1 (configuration not stated),inhibition,[1],-4.84%
same,score,[2],1.14
same,rescue above control,[3],0.08
same,cytochrome c release ratio,[4],3.64
same,inhibition of aggregation,[5],25%
same,glutamate uptake change,[6],-8.12%
same,aggregation suppression score,[7],0.989
same,period change,[8],-0.055 hour (inactive) and -0.15 hour (inactive)
same,inhibition,[9],0% (inactive)
same,fluorescence ratio (interference),[10],1 (inactive)
same,fluorescence ratio,[11],0.96 (inactive)
same,inhibition,[12],-1.19% (inactive)
same,inhibition,[13],2.98% (inactive)
same,fluorescence ratio,[14],0.94 (inactive)
same,outcome,[15],inactive
COc1ccc2cc([C@H](C)C(=O)O)ccc2c1,inhibition,[1],-27.8%
same,score,[2],0.32
same,rescue above control,[3],-11.2
same,cytochrome c release ratio,[4],0.95
same,inhibition of aggregation,[5],74%
same,glutamate uptake change,[6],6.08%
same,aggregation suppression score,[7],0.196
same,period change,[8],-0.095 h (inactive)
same,inhibition,[9],-6% (inactive)
same,fluorescence ratio (interference),[10],1 (inactive)
same,outcome,[15],inactive
COCCCOc1ccnc(CS(=O)c2nc3ccccc3[nH]2)c1C (configuration not stated),fluorescence ratio,[11],0.94 (inactive)
same,inhibition,[12],-6.33% (inactive)
same,inhibition,[13],0.39% (inactive)
same,fluorescence ratio,[14],0.94 (inactive)
CC12CCC(CC1)C(C)(C)O2,inhibition,[1],20.8%
same,score,[2],1.26
same,rescue above control,[3],2.25
same,cytochrome c release ratio,[4],0.96
same,inhibition of aggregation,[5],71.8%
same,glutamate uptake change,[6],-6.04%
same,aggregation suppression score,[7],1.21
